Data as given in PubChem BioAssay AID743245 (National Center for Advancing Translational Sciences (NCATS), 2014).
Some of the results follow. Records with an inconclusive call do not appear. Activity calls are given as the source filed them. Calls come from the whole dose curve; as a rule, active = well fitted inhibition curve with a large enough effect; inconclusive = small, poorly fitted or top-dose-only effect; inactive = flat fitted curve, though single readings scatter.

target: ATP-dependent Clp protease proteolytic subunit (Bacillus subtilis (strain 168)) (UniProt P80244); assay: qHTS Assay for Activators of ClpP: Hit Validation of Inhibitors; note: nearly all actives have a fitted effect of over 70% in size; conditions: purified B. subtilis ClpP, FRET-FV substrate cleavage, 20 min; series mostly up to 57.5 µM
Sequence (P80244 whole entry, looked up): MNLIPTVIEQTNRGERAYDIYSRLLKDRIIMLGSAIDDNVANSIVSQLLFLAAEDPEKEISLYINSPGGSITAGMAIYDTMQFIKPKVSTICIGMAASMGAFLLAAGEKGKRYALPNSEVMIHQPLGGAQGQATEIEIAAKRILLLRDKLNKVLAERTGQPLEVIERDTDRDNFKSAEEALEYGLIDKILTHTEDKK
Text: The Clp protease proteolytic subunit (ClpP) is the core unit of the Clp complex belonging to the peptidase family S14 that hydrolyzes protein into small peptides in the presence of ATP and magnesium. It is ubiquitously expressed and is the major protease in bacteria. […] Unlike common antibiotics that simply interfere with the essential enzyme activity, ADEP binding activates the ClpP core in the absence of the regulatory Clp-ATPases leading to uncontrolled proteolysis and eventually cell death. Activators binding to the docking site on ClpP can also block formation of the ClpXP and ClpA/C-P holoenzyme complexes interfering with the normal biological functions of ClpP and thus have the potential to become new anti-microbials. To identify activators of ClpP, a FRET based quenching reversal assay was developed using a purified B. subtilis ClpP and a decapeptide substrate (FRET-FV). The FRET-FV is tagged with a fluorescent molecule amino benzoic acid (donor) at the N-terminus and a nitrotyrosine quencher (acceptor) at the C-terminus. FRET-FV cleaves upon activation of ClpP with ADEP treatement and reverses the quenching effect of the nitrotyrosine causing an increase in fluorescence emission signal at 430nm. This assay was used to screen the Molecular Libraries Small Molecule Repository (MLSMR). NIH Molecular Libraries Probe Production Centers Network [MLPCN] NIH Chemical Genomics Center [NCGC] MLPCN Grant: MH095569 Assay Submitter (PI): Michael Maurizi, National Cancer Institute
Two and a half microL/well of purified enzyme solution (final concentrations 10 microg/mL B. subtilis ClpP in 100 mM Tris/HCl pH8, 100 mM KCl, 0.05% low protease BSA, 2.5% glycerol, 0.01% Tween-20 buffer) was dispensed into 1536-well assay plates (Greiner, black solid, medium-binding plates) with Aurora Discovery BioRAPTR Flying Reagent Dispenser (FRD, Beckton-Dickenson). Compound solution (23 nL) was transferred to the assay plate using Kalypsys pin tool equipped with a 1536-pin tool. One and a half microL/well substrate solution (final concentrations 3 microM FRET-FV substrate in 100 mM Tris/HCl pH8, 100 mM KCl, 0.05% low protease BSA, 2.5% glycerol, 0.01% Tween-20 buffer) was then added for a total of 4 microL final reaction volume. FRET signals at time 0 and after 20 min room temperature incubation were obtained using the PerkinElmer Envision plate reader with 320nm excitation and 430nm emission filters. Delta FRET value (Time 20 - Time 0) was calculated and normalized to the delta FRET value of positive control ADEP (5.8 microM final concentration) and negative control DMSO and no enzyme wells.

Potency, inactive:
CCCCn1c(=O)c2oc3ccccc3c2n(CC(=O)Nc2ccccc2OC)c1=O, COc1ccc(CNC(=O)COC(=O)CCS(=O)(=O)c2ccc(C)cc2)cc1OC, COc1cc2[nH]c(=O)n(Cc3ccc(C(=O)NCc4ccc(C)cc4)cc3)c(=O)c2cc1OC, CCN(CCCNC(=O)c1cc2c(=O)n(CC)c3ccccc3c2s1)Cc1ccccc1, CCCCN(C)c1ccc([N+](=O)[O-])cc1, Cc1cccc(NC(=O)c2nnn(CC(=O)Nc3ccc(C(C)C)cc3)c2N)c1C, CCOc1ccc(-c2cc(C)n3nc(C(=O)Nc4ccc(C)c(C)c4)cc3n2)cc1

Potency, active:
CC(C)n1c(-c2cccs2)nc2ccccc21 21.7 µM, COc1ccc(CCNC(=O)c2ccc3c(c2)sc2nc(-c4ccc(C)cc4)cn23)cc1OC 27.3 µM, CN(C(=O)c1cc2c(=O)n3ccccc3nc2s1)C1CCCCC1 13.7 µM, Cc1nc2sc(C)c(C)n2c(=O)c1S(=O)(=O)NCCc1ccc(Cl)cc1 24.3 µM, COc1ccccc1CNC(=O)c1ccccc1NC(=O)c1nsc2ccccc12 24.3 µM, CCOc1ccc(-c2nnc(-c3ccco3)o2)cc1 21.7 µM, CCOC(=O)N1CCN(C(=O)c2ccc3nc4cc(Cl)ccc4c(=O)n3c2)CC1 27.3 µM, Fc1cc(F)c2nc(Nc3nc4c(F)cccc4s3)sc2c1 4.85 µM, COc1ccccc1NC(=O)c1oc2ccccc2c1NC(=O)COc1ccccc1OC 21.7 µM, O=C(Nc1ccc2oc(-c3ccc4ccccc4c3)nc2c1)c1cccs1 10.9 µM, Cc1cccc(-c2oc3ccc(-c4ccc5c(c4)OCO5)cc3c2C#Cc2cncn2C)c1 24.3 µM
